These results are taken from PubChem BioAssay (EPA / NIEHS).

Results filed as inconclusive are left out. More than one record can exist for a structure, and the calls need not agree. Active and inactive are the calls of the source. The calls were made as follows: active = hit-call score of the fitted dose curve at least 0.9, where 1 is the maximum; inconclusive = response in the unintended direction; inactive = score below 0.9.

Assay [1] has as its system chicken Androgen Receptor (AR), gene 422165. The experiment in a line: ATG_chAR_XSP1: Attagene TRANS-FACTORIAL Multi-Species (XSP1) HepG2 Assay for chicken Androgen Receptor (AR) (AID 2283768). In outline: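 Reporter mRNA read by RT-PCR with fluorescent labelling and capillary electrophoresis 24 h after chemical dosing of transiently transfected HepG2 cells. Chicken AR-Gal4 chimera, partially stimulated with 3 nM 6-alpha-fluorotestosterone; activity fitted upward relative to DMSO.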

For assay [2], the system named is zebrafish Estrogen Receptor (ESR2B), gene 317733. The experiment in a line: ATG_zfER2b_XSP1: Attagene TRANS-FACTORIAL Multi-Species (XSP1) HepG2 Assay for zebrafish Estrogen Receptor (ESR2B) (AID 2283773). The gist of the method:
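Multiplexed TRANS format in transfected HepG2 liver cells, chimeric NR-Gal4 from zebrafish ESR2B. 24 h dosing; medium contains 3 nM 6-alpha-fluorotestosterone. mRNA induction by RT-PCR/CE, positive direction vs DMSO.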

Assay [3] can be described thus: ACEA_AR_agonist_AUC_viability: ACEA Biosciences xCELLigence Real-Time Cell Analysis on Androgen Receptor Agonism for Viability (AID 2283775).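 As to AC50: viability read 80 hours after compound addition.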 In outline:
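Viability endpoint from xCELLigence impedance in 22Rv1 prostate cells at 80 h. Eight-point series, 100 uM maximum final.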

The nature of assay [4]: ACEA_AR_antagonist_AUC_viability: ACEA Biosciences xCELLigence Real-Time Cell Analysis on Androgen Receptor Antagonism for Viability (AID 2283776).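 Also: 22Rv1 human prostate cancer cells growing on impedance electrode plates; hits lower the growth signal relative to DMSO meaning cytotoxicity.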 The gist of the method: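 Impedance read-out (RT-CES): area under growth curve at 80 h post-dose, loss of signal scored vs DMSO baseline. 22Rv1 cells; 8-pt 1:4 series, top 100 uM final, ≤0.5% DMSO; biological duplicate.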
Assay [5] addresses Estrogen receptor (Homo sapiens) (UniProt P03372). Nature of the assay: ATG_hERa_XSP1: Attagene TRANS-FACTORIAL Multi-Species (XSP1) HepG2 Assay for human Estrogen Receptor (ESR1) (AID 2283780). In outline:
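Reporter transcripts from multiplexed GAL4-UAS units driven by NR-Gal4 chimeras in transiently transfected HepG2 were measured by RT-PCR with capillary electrophoresis 24 h post-dose, with 3 nM 6-alpha-fluorotestosterone present; gain-of-signal relative to DMSO.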

Assay [6] deals with turtle Estrogen Receptor (ESR1), gene 101933533. The experiment in a line: ATG_trERa_XSP1: Attagene TRANS-FACTORIAL Multi-Species (XSP1) HepG2 Assay for turtle Estrogen Receptor (ESR1) (AID 2283781). The gist of the method: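 Transfect HepG2 with reporter units → dose chemical 24 h (medium has 3 nM 6-alpha-fluorotestosterone) → isolate RNA, RT-PCR → FAM primer extension, HpaI digest → capillary electrophoresis; gain of signal vs DMSO.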

Assay [7] is described as follows: ACEA_ER_AUC_viability: ACEA Biosciences xCELLigence Real-Time Cell Analysis on Estrogen Receptor Agonism for Viability (AID 2283782).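 Also: hit means loss of impedance signal meaning reduced cell growth or viability.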 In outline:
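Read-out: real-time electrical impedance (RT-CES) area under curve, loss of signal taken as reduced viability, normalized to DMSO baseline. T-47D cells, charcoal-stripped serum medium, compounds up to 100 uM final, continuous exposure, 80 h.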

Assay [8] is described as follows: STM_H9_NormalizedViability: Cytotoxicity Assessment at 120 hours in the Stemina devTOX quickPredict H9 human embryonic stem cell (hESC)-based Assay (AID 2283784). In outline: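 CellTiter-Fluor RFU, background-subtracted, expressed relative to 0.1% DMSO neutral control by plate. Pluripotent H9 cells; treatment with daily re-dosing. Plates carried 1uM methotrexate (positive) and 5 nM methotrexate (negative) references.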

The target of assay [9] is Luciferin 4-monooxygenase (Photinus pyralis) (UniProt P08659). The experiment in a line: CCTE_Simmons_QuantiLum_inhib_2: CCTE's Firefly Luciferase Inhibition Assay, Simmons Lab (AID 2283767).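 As to AC50: potency for inhibitors that lower luciferase luminescence relative to DMSO.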 The gist of the method: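 Cell-free QuantiLum luciferase, 5 ng/well; compounds 5 nM–87.5 uM final, 8 conc, 0.5% DMSO; 30 min, 37C, dark. Detection reagent (150 uM D-luciferin, 147 uM dATP, CoA, DTT, pH 7.8 final) injected per well, kinetic luminescence. Triplicate biological replicates.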

Assay [10] deals with AR (gene 367) (UniProt P10275). Nature of the assay: ACEA_AR_agonist_80hr: ACEA Biosciences xCELLigence Real-Time Cell Analysis on Androgen Receptor Agonism for Proliferation (AID 2283783).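 Also: hits increase impedance growth signal above DMSO baseline.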 In outline: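 Impedance (RT-CES) growth signal at 80 h post-dose; 22Rv1 cells, 8-pt 1:4 series, top 100 uM final, DMSO ≤0.5%; duplicate plates; gain-of-signal fit relative to DMSO baseline.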

Assay [11] addresses AR (gene 367) (UniProt P10275). Nature of the assay: ACEA_AR_antagonist_80hr: ACEA Biosciences xCELLigence Real-Time Cell Analysis on Androgen Receptor Antagonism for Proliferation (AID 2283787).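 Also: 22Rv1 human prostate cancer cells with growth followed by electrical impedance; hits lower the impedance growth signal relative to DMSO.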 The gist of the method: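 Measures real-time proliferation of 22Rv1 prostate cancer cells by electrode impedance at 80 hours after dosing. Test articles ran at eight concentrations (1:4 steps, top 100 uM final) in biological duplicate.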

Assay [12] in a line: ArunA_NOG_BranchPointsPerNeurite: ArunA Biomedical's Neurite Outgrowth (NOG) Assay for Branch Points Per Neurite (AID 2283759). In outline: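 Automated image analysis traced neurites (processes >10 um) from valid cell bodies after Hoechst and βIII-tubulin staining. hNN cells from H9 embryonic stem cells, 48 h exposure. Fitted bidirectionally against DMSO.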
Assay [13] concerns zebrafish Androgen Receptor (AR), gene 100005148. Nature of the assay: ATG_zfAR_XSP1: Attagene TRANS-FACTORIAL Multi-Species (XSP1) HepG2 Assay for zebrafish Androgen Receptor (AR) (AID 2283771). The gist of the method: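 Gain-of-signal versus DMSO was measured as reporter transcripts quantified by RT-PCR, fluorescent labelling and capillary electrophoresis after 24 h chemical exposure. The cells were HepG2 expressing a chimeric zebrafish AR-GAL4, co-stimulated with 3 nM 6-alpha-fluorotestosterone.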

Assay [14] concerns the target zebrafish Estrogen Receptor (ESR1), esr1 (gene 259252) (UniProt P57717). Nature of the assay: ATG_zfER1_XSP1: Attagene TRANS-FACTORIAL Multi-Species (XSP1) HepG2 Assay for zebrafish Estrogen Receptor (ESR1) (AID 2283772). In outline: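 Transfect HepG2 with GAL4-UAS multi-reporter constructs; treat 24 h (medium carries 3 nM 6-alpha-fluorotestosterone); extract RNA, reverse-transcribe, PCR-amplify, FAM-label, digest with HpaI; resolve by capillary electrophoresis and compare against DMSO baseline.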

In assay [15] the test system is frog Estrogen Receptor (ESR2), gene 100174814. The experiment in a line: ATG_frER2_XSP1: Attagene TRANS-FACTORIAL Multi-Species (XSP1) HepG2 Assay for frog Estrogen Receptor (ESR2) (AID 2283774). In outline: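 HepG2, transient MRTU transfection (GAL4-UAS reporters, exogenous NR-Gal4 chimeras); 24 h compound exposure; 3 nM 6α-fluorotestosterone co-added; total RNA → RT-PCR → 6-FAM primer extension → HpaI → CE. Positive direction vs DMSO.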

The subject of assay [16] is zebrafish Estrogen Receptor (ESR2A), gene 317734. The experiment in a line: ATG_zfER2a_XSP1: Attagene TRANS-FACTORIAL Multi-Species (XSP1) HepG2 Assay for zebrafish Estrogen Receptor (ESR2A) (AID 2283778). The gist of the method:
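Transient transfection of HepG2 (human liver) with MRTU constructs; chemical dosing for 24 h; medium contained 3 nM 6-alpha-fluorotestosterone to partly stimulate AR. RT-PCR/CE fluorescence of reporter transcripts; positive direction vs DMSO.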

Assay [17] has as its system turtle Androgen Receptor (AR), gene 101947425. The experiment in a line: ATG_trAR_XSP1: Attagene TRANS-FACTORIAL Multi-Species (XSP1) HepG2 Assay for turtle Androgen Receptor (AR) (AID 2283786). The gist of the method: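 Partial androgen stimulation is provided by 3 nM 6-alpha-fluorotestosterone in a multi-species trans-factorial panel expressing a turtle AR–GAL4 fusion in HepG2. After 24 h, reporter mRNA is measured by RT-PCR and capillary electrophoresis and fitted upward against DMSO.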

Assay [18] deals with frog Androgen Receptor (AR), gene 399456. Nature of the assay: ATG_frAR_XSP1: Attagene TRANS-FACTORIAL Multi-Species (XSP1) HepG2 Assay for frog Androgen Receptor (AR) (AID 2283770).

Sequence of Luciferin 4-monooxygenase (Photinus pyralis) (P08659 whole entry, looked up): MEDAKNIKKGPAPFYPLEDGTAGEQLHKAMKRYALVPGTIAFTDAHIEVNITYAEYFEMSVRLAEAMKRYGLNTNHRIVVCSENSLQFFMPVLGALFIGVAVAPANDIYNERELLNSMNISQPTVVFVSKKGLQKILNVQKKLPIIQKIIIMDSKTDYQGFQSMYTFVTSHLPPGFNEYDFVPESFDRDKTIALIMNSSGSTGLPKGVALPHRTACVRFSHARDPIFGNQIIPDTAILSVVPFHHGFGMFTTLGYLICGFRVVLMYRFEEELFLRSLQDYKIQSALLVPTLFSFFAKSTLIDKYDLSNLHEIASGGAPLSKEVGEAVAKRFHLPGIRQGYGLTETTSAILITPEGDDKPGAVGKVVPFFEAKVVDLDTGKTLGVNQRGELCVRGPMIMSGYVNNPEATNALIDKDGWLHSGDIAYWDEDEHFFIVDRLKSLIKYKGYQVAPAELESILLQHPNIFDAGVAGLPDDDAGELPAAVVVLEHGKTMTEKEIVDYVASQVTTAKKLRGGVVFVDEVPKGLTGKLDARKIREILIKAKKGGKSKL
Sequence of AR (gene 367) (P10275 whole entry, looked up): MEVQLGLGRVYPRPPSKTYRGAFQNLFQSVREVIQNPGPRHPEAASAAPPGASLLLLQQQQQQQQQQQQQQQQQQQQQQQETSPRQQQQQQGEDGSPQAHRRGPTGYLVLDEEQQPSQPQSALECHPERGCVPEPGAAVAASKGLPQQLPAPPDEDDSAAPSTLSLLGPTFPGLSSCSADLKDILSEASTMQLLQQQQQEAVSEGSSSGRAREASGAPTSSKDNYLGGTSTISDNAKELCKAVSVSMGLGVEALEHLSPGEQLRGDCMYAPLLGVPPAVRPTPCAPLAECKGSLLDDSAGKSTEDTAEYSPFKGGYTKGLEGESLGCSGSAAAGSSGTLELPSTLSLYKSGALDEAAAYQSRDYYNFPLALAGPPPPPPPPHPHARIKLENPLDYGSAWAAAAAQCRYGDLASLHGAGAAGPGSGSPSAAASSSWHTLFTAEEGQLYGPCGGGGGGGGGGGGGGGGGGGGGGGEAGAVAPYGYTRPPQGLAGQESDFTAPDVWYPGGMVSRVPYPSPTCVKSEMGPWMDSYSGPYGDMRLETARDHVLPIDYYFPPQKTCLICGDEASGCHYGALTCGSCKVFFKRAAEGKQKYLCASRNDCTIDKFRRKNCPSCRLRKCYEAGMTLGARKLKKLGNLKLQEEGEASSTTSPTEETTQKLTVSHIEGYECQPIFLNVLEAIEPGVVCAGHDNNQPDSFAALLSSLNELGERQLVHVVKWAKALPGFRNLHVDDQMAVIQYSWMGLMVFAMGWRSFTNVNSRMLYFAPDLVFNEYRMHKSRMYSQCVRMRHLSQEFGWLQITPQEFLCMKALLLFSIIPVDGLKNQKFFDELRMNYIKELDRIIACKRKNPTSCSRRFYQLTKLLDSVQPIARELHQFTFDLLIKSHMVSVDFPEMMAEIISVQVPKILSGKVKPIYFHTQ
Sequence of zebrafish Estrogen Receptor (ESR1), esr1 (gene 259252) (P57717 whole entry, looked up, the tested form may be a part): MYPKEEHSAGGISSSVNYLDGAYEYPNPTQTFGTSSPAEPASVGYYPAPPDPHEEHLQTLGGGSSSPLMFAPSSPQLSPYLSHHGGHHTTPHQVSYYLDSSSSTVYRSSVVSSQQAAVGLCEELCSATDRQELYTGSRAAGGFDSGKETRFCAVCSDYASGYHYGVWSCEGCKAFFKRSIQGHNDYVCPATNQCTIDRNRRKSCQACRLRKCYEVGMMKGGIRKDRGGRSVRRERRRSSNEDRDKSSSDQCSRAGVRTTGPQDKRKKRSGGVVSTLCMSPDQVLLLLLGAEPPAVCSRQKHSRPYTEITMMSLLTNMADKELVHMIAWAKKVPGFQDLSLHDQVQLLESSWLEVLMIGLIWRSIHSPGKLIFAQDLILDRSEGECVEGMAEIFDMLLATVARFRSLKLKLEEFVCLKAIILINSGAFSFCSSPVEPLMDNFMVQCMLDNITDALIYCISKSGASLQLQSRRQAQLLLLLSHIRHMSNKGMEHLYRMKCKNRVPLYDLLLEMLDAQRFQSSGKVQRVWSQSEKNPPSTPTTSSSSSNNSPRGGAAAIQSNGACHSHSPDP
Sequence of Estrogen receptor (Homo sapiens) (P03372 whole entry, looked up, the tested form may be a part): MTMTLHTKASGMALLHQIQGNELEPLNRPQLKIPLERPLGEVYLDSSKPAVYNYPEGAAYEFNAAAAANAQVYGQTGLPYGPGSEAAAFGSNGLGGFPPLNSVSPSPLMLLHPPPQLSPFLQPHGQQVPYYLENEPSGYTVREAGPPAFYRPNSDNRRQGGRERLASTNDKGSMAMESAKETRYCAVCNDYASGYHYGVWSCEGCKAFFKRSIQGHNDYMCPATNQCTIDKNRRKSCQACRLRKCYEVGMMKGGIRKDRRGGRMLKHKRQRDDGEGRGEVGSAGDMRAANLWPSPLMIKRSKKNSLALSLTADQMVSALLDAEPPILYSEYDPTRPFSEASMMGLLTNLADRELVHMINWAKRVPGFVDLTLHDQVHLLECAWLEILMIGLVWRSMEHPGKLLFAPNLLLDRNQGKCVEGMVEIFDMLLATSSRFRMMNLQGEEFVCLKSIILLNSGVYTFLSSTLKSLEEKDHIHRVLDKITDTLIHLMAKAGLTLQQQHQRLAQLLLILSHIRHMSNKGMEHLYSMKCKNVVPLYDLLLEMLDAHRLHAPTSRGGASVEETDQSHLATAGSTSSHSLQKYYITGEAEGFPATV

What is called AC50 is the concentration at which the activity in the assay is half-maximal. Turning to `CCCCOC(=O)c1ccccc1C(=O)OCCCC`, the molecule was classed as inactive in assay [1], in [6] and in assay [7]. The AC50 is 24.6 µM (active) in assay [2]; 77.2 µM (active) in assay [3]; 66.1 µM (active) in [4]; 19.9 µM (active) in assay [5]; 78.3 µM (active) in assay [7]; 50 µM (active) in assay [8].

`C=CCC1=C(C)C(OC(=O)C2C(C=C(C)C)C2(C)C)CC1=O` (stereo unspecified): the call in assay [9] and in [7] was inactive. The half-maximal activity concentration (AC50) in assay [3] was 52.5 µM (active); in assay [4], 52.5 µM (active); in assay [7] it was 87.8 µM (active) [middle of 5 runs].

In the case of `CC1=C(C(=O)Nc2ccccc2)SCCO1`, the molecule was classed as inactive in assay [9], in assay [4], in [10] and in assay [11].

As to `CC(C)(C)c1ccc(CSc2cnn(C(C)(C)C)c(=O)c2Cl)cc1`, the molecule was classed as inactive in assay [12], in assay [1], in [13], in [14], in assay [2] and in [15]. Moreover, the molecule was classed as inactive in assay [16], in assay [5], in assay [6] and in assay [17]. Also, the AC50 in assay [3] was 16 µM (active); in [4] it was 26.9 µM (active); in assay [8] it was 0.12 µM (active).

Consider `CC(C)Oc1cc(-n2nc(C(C)(C)C)oc2=O)c(Cl)cc1Cl`, for which the AC50 was 18 µM (active) in assay [1]; 29.6 µM (active) in [2]; 33.5 µM (active) in assay [15]; 50 µM (active) in [3]; 50 µM (active) in [4]; 6.88 µM (active) in assay [5]. The concentration at half-maximal activity (AC50) in [6] is 20.8 µM (active); in assay [7] it was 81.9 µM (active). The result in assay [13], in [14], in assay [16] and in assay [17] was inactive.

Regarding `CCCCNC(=O)n1c(NC(=O)OC)nc2ccccc21`, the half-maximal activity concentration (AC50) in assay [9] was 21.5 µM (active); in [3], 45.6 µM (active); in assay [4], 61.6 µM (active); in assay [7], 18.1 µM (active); in assay [8] it was 7.21 µM (active); in assay [11], 71.7 µM (active). Further, the molecule was classed as inactive in assay [10].

For `CC1COC(Cn2cncn2)(c2ccc(Oc3ccc(Cl)cc3)cc2Cl)O1` (stereo unspecified), the outcome in [9] was inactive. The AC50 is 44.8 µM (active) in assay [3], 30.3 µM (active) in [4], 83.2 µM (active) in [7] and 6.39 µM (active) in assay [8].

On to `O=C(O)c1nc(Cl)ccc1Cl`, for which the result in assay [9], in assay [3], in assay [4] and in assay [7] was inactive.

Take `COP(=S)(OC)Oc1nc(Cl)c(Cl)cc1Cl`: the molecule was classed as inactive in [9], in [14] and in [3]. The concentration at half-maximal activity (AC50) in assay [1] was 3.31 µM (active); in assay [18], 5.58 µM (active); in assay [2], 46.6 µM (active); in [15] it was 61.6 µM (active); in [5], 27.1 µM (active); in [6], 27.9 µM (active). Also, the AC50 in assay [7] is 79 µM (active); in [17], 25.3 µM (active).

`C#CCOS(=O)OC1CCCCC1Oc1ccc(C(C)(C)C)cc1` (stereo unspecified): the half-maximal activity concentration (AC50) in assay [18] was 2.11 µM (active); in [14], 166 µM (active); in assay [2], 80.1 µM (active); in assay [15] it was 25.8 µM (active); in [3], 44.7 µM (active); in [4] it was 21.7 µM (active). For the same molecule, the AC50 is 5.29 µM (active) in assay [5]; 44.3 µM (active) in assay [6]; 87.4 µM (active) in [7]; 3.86 µM (active) in [8]; 1.6 µM (active) in assay [17].

Turning to `Oc1ccccc1-c1ccccc1`, the molecule was called inactive in [9] and in [3]. Also, the half-maximal activity concentration (AC50) in [3] is 50 µM (active); in assay [4], 48.6 µM (active); in assay [7], 78 µM (active).

Take `O=C(Nc1ccccc1)Nc1ccnc(Cl)c1`: the molecule was called inactive in [9]. In addition, the concentration at half-maximal activity (AC50) in assay [3] is 39.1 µM (active); in assay [4], 30.8 µM (active); in assay [7], 81.3 µM (active); in assay [11], 33.4 µM (active).

Turning to `C=CCC1=C(C)[C@@H](OC(=O)[C@@H]2[C@@H](C=C(C)C)C2(C)C)CC1=O`, the molecule was called inactive in [9] and in [8]. Besides, the AC50 was 66.9 µM (active) in assay [3], 61.3 µM (active) in assay [4] and 89.8 µM (active) in assay [7].
